Assay outcomes (PubChem)
The entries come from a sample that favours hits as a whole.
C diff HTS: C. difficile growth inhibition; Clostridium difficile clinical isolate growth, OD600, 24 h; stronger effect = lower value; growth activity, negative = inhibition, % at 16 µg/mL (by protocol); 0.25% of 86,000 active; AID 1259249;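 active means mean growth activity at or below -80% and every replicate also at or below -80%; inconclusive means mean at or below -80% but some replicate above -80%; inactive means mean growth activity above -80%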;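 further: 0% = DMSO wells and -100% = levofloxacin 16 µg/mL wells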
T cruzi growth-1: blocks T. cruzi growth in NIH3T3 culture. T. cruzi beta-gal in NIH3T3, GalScreen luminescence, 90 h. AID 624255. inhibition, % at 8.34 µM. 5.9% of 77,000 active;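 active means mean inhibition above about 93%, with at least 55% of replicates each passing it, limit read from the data, passing the limit was not always enough; inconclusive means only one of those two conditions holds; inactive means neither condition holds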
T cruzi growth-2: inhibitors of T. cruzi proliferation | shares compounds with T cruzi growth-1 | T. cruzi beta-gal in NIH3T3, GalScreen luminescence, 90 h | inhibition, % at 8.35 µM | 72% of 5,600 active | AID 651739;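 active means mean replicate inhibition above about 95% and at least 55% of replicates individually reaching it, limit read from the data; inconclusive means only one of the two criteria is met; inactive means neither criterion is met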
T cruzi growth-3: blocks T. cruzi growth in NIH3T3 host cells | shares compounds with T cruzi growth-1 | T. cruzi beta-gal in NIH3T3, GalScreen luminescence, 90 h | inhibition, % at 2.09 µM | 21% of 5,600 active | AID 651740;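 active means mean inhibition above about 95%, with at least 55% of replicates also reaching it, limit read from the data; inconclusive means meets just one of the two conditions; inactive means meets neither condition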;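 further: plate controls were neutral control median for no effect and positive control median for full effect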
3T3 cytotox: kills mouse NIH/3T3 fibroblasts. AID 651742. shares compounds with T cruzi growth-1. NIH/3T3 viability, CellTiter-Glo ATP luminescence, 90 h. cytotoxicity (signal decrease), % at 8.35 µM. 14% of 5,600 active;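 active means mean signal decrease across replicates above about 35% based on untreated-well scatter, with enough replicates individually passing, limit read from the data; inconclusive means no rule stated though some were filed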;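 further: 0% = median of neutral control wells and 100% = median of positive control wells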
NIH3T3 tox 2: kills mouse NIH/3T3 fibroblasts; shares compounds with T cruzi growth-1; NIH/3T3 viability, CellTiter-Glo ATP luminescence, 90 h; inhibition, % at 24.9 µM; 56% of 5,600 active;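 active means mean loss of cell viability signal at or above a set limit, and enough replicates individually reaching it; inconclusive means meets only the mean limit or only the replicate share; inactive means meets neither condition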;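 further: 0% = median of neutral control wells and 100% = median of positive control wells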
The depositor's hits bear a star; ? = inconclusive; . = no result given.

SMILES	C diff HTS	T cruzi growth-1	T cruzi growth-2	T cruzi growth-3	3T3 cytotox	NIH3T3 tox 2
CN(C)C(=O)c1cccc(-c2ccc([C@@H]3[C@H](CO)N4CCCCN(C(=O)C5CCCC5)C[C@@H]34)cc2)c1	-8.4	63.6	.	.	.	.
CN1c2ccc(Br)cc2[C@@H]2[C@@H](CCN2S(=O)(=O)c2ccccc2F)[C@H]1CO	-3.7	58.3	.	.	.	.
COCC(=O)N1[C@H](CO)[C@@H]2c3ccccc3N(C(=O)C3CC3)C[C@@H]21	-3.0	3.2	.	.	.	.
O=C(C[C@H]1CC[C@H]2[C@@H](COC[C@@H](O)CN2CCc2ccccc2)O1)NCCCN1CCOCC1	3.0	39.1	.	.	.	.
CO[C@@H]1CC[C@@H]2CCN(C)C(=O)C[C@@H](c3ccccc3)CN(C)C(=O)c3cc(C#N)ccc3OC[C@H]1O2	-5.0	-3.2	.	.	.	.
CC(C)CC#Cc1ccc2c(c1)O[C@H](CN(C)C(=O)Cc1ccccc1)[C@H](C)CN([C@H](C)CO)S2(=O)=O	21.9	125.1*	93.6	73.6	-12.6	106.1*
CCCNC(=O)N1CC2(CCN(C(=O)C3CCCC3)CC2)c2c([nH]c3cc(OC)ccc23)[C@@H]1CO	-4.4	.	.	.	.	.
O=C(C[C@@H]1CC[C@H]2[C@@H](COC[C@@H](O)CN2CCC(F)(F)F)O1)NCC1CCCCC1	1.9	65.4	.	.	.	.
CC(C)(O)C#Cc1ccc([C@H]2[C@@H](CO)N3CCCCN(C(=O)c4ccc(F)cc4)C[C@H]23)cc1	-0.8	112.5*	48.2	13.1	-12.6	-7.1
CC(C)CC#Cc1ccc2c(c1)O[C@H](CN(C)Cc1ccc3c(c1)OCO3)[C@H](C)CN([C@@H](C)CO)S2(=O)=O	22.3	96.0*	?	107.1*	-6.8	105.7*
O=C(C[C@H]1CC[C@H]2[C@@H](COC[C@@H](O)CN2S(=O)(=O)c2cccc(Cl)c2)O1)Nc1ccc(-c2ccccc2)cc1	13.6	108.7*	106.7*	108.4*	10.7	91.7*
COc1ccc2c3c([nH]c2c1)[C@@H](CO)N(Cc1nccs1)CC31CN(C(=O)C2CCCC2)C1	1.2	.	.	.	.	.
C[C@@H]1CCCCO[C@@H](CN(C)CC2CCCCC2)[C@@H](C)CN([C@H](C)CO)C(=O)c2cc(NC(=O)Nc3ccc(F)cc3)ccc2O1	12.8	116.9*	99.9*	109.2*	29.4	103.2*
C[C@H]1CN([C@@H](C)CO)S(=O)(=O)c2ccc(-c3cccc(F)c3)cc2O[C@@H]1CN(C)C(=O)Nc1cc(F)ccc1F	9.9	111.9*	106.4*	77.8	43.1*	85.9*
Cc1noc(C)c1NC(=O)Nc1ccc2c(c1)C(=O)N([C@@H](C)CO)C[C@@H](C)[C@@H](CN(C)S(=O)(=O)c1ccc(Cl)cc1)OCCCC[C@@H](C)O2	.	72.0	.	.	.	.
C[C@H](CO)N1C[C@H](C)[C@@H](CN(C)C(=O)C2CCOCC2)Oc2cc(C3=CCCC3)ccc2S1(=O)=O	-3.1	?	66.9	6.5	20.1	29.4*
O=C(c1ccc2c(c1)OCO2)N1CCCCN2[C@@H](CO)[C@H](c3ccc(-c4ccccc4)cc3)[C@@H]2C1	5.4	54.3	.	.	.	.
C[C@@H]1CCCCO[C@@H](CN(C)Cc2ccc3c(c2)OCO3)[C@H](C)CN([C@@H](C)CO)C(=O)c2cc(NC(=O)c3ccccc3)ccc2O1	10.5	.	.	.	.	.
CN(C)CC(=O)Nc1ccc2c(c1)[C@H]1C[C@H](CC(=O)N3CCc4ccccc4C3)O[C@H](CO)[C@H]1O2	.	82.0	.	.	.	.
C[C@@H]1CN([C@@H](C)CO)C(=O)c2cc(NS(=O)(=O)c3ccc(Cl)cc3)ccc2O[C@H]1CN(C)S(=O)(=O)c1ccc(Cl)cc1	-8.5	39.4	.	.	.	.
COc1ccccc1S(=O)(=O)N(C)C[C@H]1Oc2cc(C#CCC(C)C)ccc2S(=O)(=O)N([C@@H](C)CO)C[C@H]1C	3.8	113.2*	95.2*	108.0*	12.8	80.6*
Cc1ccc(S(=O)(=O)Nc2ccc3c(c2)C(=O)N([C@@H](C)CO)C[C@H](C)[C@H](CN(C)C(=O)Nc2ccc4c(c2)OCO4)O3)cc1	.	18.8	.	.	.	.
C[C@H](CO)N1C[C@H](C)[C@H](CN(C)Cc2ccc(Oc3ccccc3)cc2)Oc2ncc(-c3cccnc3)cc2C1=O	1.3	48.6	.	.	.	.
CCS(=O)(=O)N1CCC2(CC1)CN(C(=O)c1cccc(F)c1)[C@H](CO)c1c2c2ccc(OC)cc2n1C	9.6	.	.	.	.	.
O=C(C[C@H]1CC[C@@H]2[C@H](COC[C@@H](O)CN2C(=O)Nc2cc(Cl)cc(Cl)c2)O1)N1CCCCC1	.	14.2	.	.	.	.
SMILES	C diff HTS	T cruzi growth-1	T cruzi growth-2	T cruzi growth-3	3T3 cytotox	NIH3T3 tox 2
CS(=O)(=O)Nc1ccc2c(c1)[C@@H]1C[C@H](CC(=O)N3CCc4ccccc4C3)O[C@H](CO)[C@@H]1O2	-2.7	.	.	.	.	.
C[C@@H]1CN([C@@H](C)CO)S(=O)(=O)c2ccc(C3=CCCCC3)cc2O[C@H]1CN(C)Cc1ccncc1	-2.2	114.0*	95.2*	106.8*	45.7*	94.5*
CC(=O)N(C)C[C@@H]1Oc2cc(C#CC(C)(C)O)ccc2S(=O)(=O)N([C@H](C)CO)C[C@H]1C	-1.9	.	.	.	.	.
C[C@@H]1CN([C@@H](C)CO)C(=O)Cc2cc(NC(=O)c3ccncc3)ccc2O[C@H]1CN(C)Cc1ccc(Oc2ccccc2)cc1	1.3	104.9*	104.8*	84.0	23.7	102.8*
COCC(=O)N1CC[C@@H]2[C@@H](CO)N(C)c3ccc(-c4ccccc4)cc3[C@@H]21	-1.7	97.8*	104.1*	56.3	-26.6	-19.7
COc1ccc(-c2ccc([C@H]3[C@@H](CO)N4CCCCN(C(=O)c5ccc(F)cc5)C[C@H]34)cc2)cc1	-3.0	94.5	.	.	.	.
C[C@@H]1CN([C@H](C)CO)C(=O)c2cc(NC(=O)CCN3CCOCC3)ccc2O[C@H]1CN(C)Cc1ccccc1	1.1	26.1	.	.	.	.
O=C(NCCc1ccccc1)[C@@H]1[C@@H](CO)[C@@H]2Cn3c(cccc3=O)[C@H]1N2C(=O)C1CC1	-2.2	21.4	.	.	.	.
CC(=O)CC(=O)N1C(=O)N(C)[C@@]2(C)Oc3ccccc3[C@@H]1[C@H]2COC(=O)c1ccc([N+](=O)[O-])cc1	-6.4	.	.	.	.	.
OC[C@H]1[C@@H](c2ccc(C3=CCCC3)cc2)[C@@H]2CN(CCC(F)(F)F)CCCCN12	-1.2	33.6	.	.	.	.
C[C@H](CO)N1C[C@H](C)[C@@H](CN(C)Cc2ccc(C(=O)Nc3ccccc3N)cc2)Oc2c(cccc2N(C)C)C1=O	-4.6	?	101.5*	13.3	9.7	33.0*
CN(C)CC#Cc1ccc([C@@H]2[C@H](CO)N3CCCCN(C(=O)C4CCCC4)C[C@@H]23)cc1	13.3	56.8	.	.	.	.
COc1cccc(S(=O)(=O)N(C)C[C@H]2OCc3ccccc3-c3ccccc3C(=O)N([C@@H](C)CO)C[C@@H]2C)c1	-10.5	74.5	.	.	.	.
